Experimental findings from PubChem BioAssay (Tox21) are described below.

Molecules are shown by their SMILES. A number with no mark means an inactive call. The source made the active and inactive calls. Calls follow the shape of the dose curve; as a rule, active = well fitted curve in the direction sought with a large enough effect in the repeat runs; inconclusive = weak or mixed curves; inactive = flat fitted curve, though single readings scatter.
% is scaled to controls: 0 for no effect and ±100 for the full control effect.

This test can be described thus: qHTS assay to test for compound auto fluorescence at 535 nm (green) in HepG2 cells (AID 720675). The note with it: green autofluorescence 485/535 nm, 1 h; series mostly up to 91.3 µM; fluorescence, % of fluorescein control: at the top concentration.
Take `O=C(O)CCS`: the “fluorescence, % of fluorescein control” value is -0.0285% [at 95.7 µM].

As to `COc1ccc(CCN(C)CCCN2CCc3cc(OC)c(OC)cc3CC2=O)cc1OC`, the “fluorescence, % of fluorescein control” value is 0.0573% [at 46 µM].

As for `CCCCCC`, the “fluorescence, % of fluorescein control” value was -0.0165%.

Turning to `O=C(O)CCC(=O)c1ccc(-c2ccccc2)cc1`, the fluorescence, % of fluorescein control is 0.0165% [at 18.6 µM].

As to `CC1CCCO1` (centres undefined), the “fluorescence, % of fluorescein control” value was -0.0418%.

Regarding `CSCC[C@H](NC(=O)[C@H](Cc1c[nH]c2ccccc12)NC(=O)CCNC(=O)OC(C)(C)C)C(=O)N[C@@H](CC(=O)O)C(=O)N[C@@H](Cc1ccccc1)C(N)=O`, the “fluorescence, % of fluorescein control” value was -0.095% [at 46 µM].

On to `COc1ccc(-c2cc(=S)ss2)cc1`, for which the “fluorescence, % of fluorescein control” value is -0.291% [at 46 µM].

`COc1ccc(-n2nc(C(F)F)cc2-c2ccc(S(C)=O)cc2)cc1` (centres undefined): the “fluorescence, % of fluorescein control” value was 0.0265%.

With `O=C(Oc1ccccc1)c1ccc2ccccc2c1O`, the “fluorescence, % of fluorescein control” value was -0.0035%.

For `SCCc1cnccn1`, the “fluorescence, % of fluorescein control” value is 0.026%.

Consider `CCC(C)(C)C(=O)O`, for which the “fluorescence, % of fluorescein control” value is 0.0443%.

With `Cc1cc(CCC(=O)OCCOCCOCCOC(=O)CCc2cc(C)c(O)c(C(C)(C)C)c2)cc(C(C)(C)C)c1O`, the “fluorescence, % of fluorescein control” value is 0.0121%.

For the compound `CCCCCCCC/C=C\CCCCCCCC(=O)OCCO`, the “fluorescence, % of fluorescein control” value is 0.0963% [at 95.7 µM].

Consider `COc1ccc(N)c([N+](=O)[O-])c1`, for which the “fluorescence, % of fluorescein control” value is 0.0039%.

As for `COc1ccc2nc(S(=O)Cc3ncc(C)c(OC)c3C)[nH]c2c1` (centres undefined), the compound was called inactive.

`O=C(O)c1ccc(O)cc1O`: the “fluorescence, % of fluorescein control” value was 0.152%.

With `c1ccc(CNc2ncnc3c2ncn3C2CCCCO2)cc1` (centres undefined), the “fluorescence, % of fluorescein control” value was 0.0738%.

With `C[C@@H]1[C@H](O)[C@@H](C)/C=C/C=C\C=C\C=C\C=C\C=C\C=C\[C@H](O[C@@H]2O[C@H](C)[C@@H](O)[C@H](N)[C@@H]2O)C[C@@H]2O[C@](O)(C[C@@H](O)C[C@@H](O)[C@H](O)CC[C@@H](O)C[C@@H](O)CC(=O)O[C@H]1C)C[C@H](O)[C@H]2C(=O)O` (stereo in doubt), the result was inactive.

For `O=C(O)CCC(=O)OC[C@@H](NC(=O)C(Cl)Cl)[C@H](O)c1ccc([N+](=O)[O-])cc1`, the “fluorescence, % of fluorescein control” value was -0.0528% [at 46 µM].

For `CC(=O)OCCC(C)CC(C)(C)C` (centres undefined), the “fluorescence, % of fluorescein control” value is -0.0214%.

In the case of `O=C1NC(=O)c2cccc3cccc1c23`, the “fluorescence, % of fluorescein control” value is -0.217%.

For `CCN(CC)c1ccc(C(=C2C=CC(=[N+](CC)CC)C=C2)c2ccc(S(=O)(=O)O)cc2S(=O)(=O)[O-])cc1`, the “fluorescence, % of fluorescein control” value is -0.415%.

For `CCCCC[C@H](O)/C=C/[C@H]1[C@H](O)CC(=O)[C@@H]1C/C=C\CCCC(=O)O`, the “fluorescence, % of fluorescein control” value was -0.127% [at 46 µM].

For `CC[C@@H](CO)NCCN[C@@H](CC)CO`, the fluorescence, % of fluorescein control was 0.0308% [at 18.6 µM].

Consider `O=[N+]([O-])C1(Br)COCOC1`, for which the “fluorescence, % of fluorescein control” value was -0.0222%.

In the case of `CCCCOC(=O)CCCCC(=O)OCCCC`, the “fluorescence, % of fluorescein control” value was -0.0067%.

Turning to `N[C@@H](Cc1cc(I)c(O)c(I)c1)C(=O)O`, the “fluorescence, % of fluorescein control” value was 0.181% [at 46 µM].

On to `O=C(O)c1cccc(C[C@@H]2COc3ccc(OCc4nc5cc(F)ccc5s4)cc3[C@@H]2O)c1`, for which the “fluorescence, % of fluorescein control” value was -0.0481%.

With `CN(C)CC/C=C1\c2ccccc2Sc2ccc(Cl)cc21`, the “fluorescence, % of fluorescein control” value was 0.0059% [at 46 µM].

As to `CCOC(=O)C(C)O` (centres undefined), the “fluorescence, % of fluorescein control” value is -0.0196% [at 95.7 µM].

In the case of `Cc1c(C2(c3cc(Br)c(O)c(Br)c3C)OS(=O)(=O)c3ccccc32)cc(Br)c(O)c1Br`, the “fluorescence, % of fluorescein control” value is -0.692%.

With `CCC(CO)(CO)CO`, the “fluorescence, % of fluorescein control” value is 0.115% [at 95.7 µM].

In the case of `CCOC(=O)c1ccc(NC(=O)CN2CCCCC2)cc1`, the “fluorescence, % of fluorescein control” value was -0.0041% [at 46 µM].

With `CCN(Cc1cccc(S(=O)(=O)O)c1)c1ccc(C(=C2C=CC(=[N+](CC)Cc3cccc(S(=O)(=O)O)c3)C=C2)c2ccccc2S(=O)(=O)[O-])cc1`, the “fluorescence, % of fluorescein control” value was -0.0859%.
